SMILES strings stand for the structures. Calls of active or inactive are those of the source. Rule as the data show it, unless noted: active = inhibition above about 28%; inactive = the rest.

The values that follow come from PubChem BioAssay.

One assay deals with Hepatitis C virus NS3 helicase. As to the kind of experiment: blockers of NS3h binding to DNA – biochemical, fluorescence polarization, NIH Clinical Collection, primary screen (AID 743270; call rule not given here). As to conditions: NS3 helicase binding to Cy5-dT15 DNA, stronger effect = higher value, concentration not given here.
With `O=C1N=C(O)CN1N=Cc1ccc(-c2ccc([N+](=O)[O-])cc2)o1`, the inhibition was 0.45% (inactive).
As for `CC(=O)O[C@@]12CO[C@@H]1C[C@H](O)[C@@]1(C)C(=O)[C@H](O)C3=C(C)[C@@H](OC(=O)[C@H](O)[C@@H](NC(=O)OC(C)(C)C)c4ccccc4)C[C@](O)([C@@H](OC(=O)c4ccccc4)[C@H]21)C3(C)C`, the inhibition was 5.15% (inactive).
The same measure, in the same setting: in the case of `CC1c2cccc(O)c2C(O)=C2C(=O)[C@]3(O)C(O)=C(C(N)=O)C(=O)[C@@H](N(C)C)[C@@H]3C[C@@H]21` (stereo partly drawn) it was -1.36% (inactive).
Same read-out and setting: in the case of `C=CC1=C(C(=O)O)N2C(=O)[C@@H](NC(=O)C(=NO)c3csc(N)n3)[C@H]2SC1` it was 11.1% (inactive).
On the same count and under the same terms, with `C[C@H]1O[C@@H](O[C@H]2[C@@H](O)C[C@H](O[C@H]3[C@@H](O)C[C@H](O[C@H]4CC[C@@]5(C)[C@H](CC[C@@H]6[C@@H]5C[C@@H](O)[C@]5(C)C(C7=CC(=O)OC7)CC[C@]65O)C4)O[C@@H]3C)O[C@@H]2C)C[C@H](O)[C@@H]1O` (stereo partly drawn) the figure was -1.36% (inactive).
`CON=C(C(=O)N[C@@H]1C(=O)N2C(C(=O)O)=C(COC(N)=O)CS[C@H]12)c1ccco1`: the inhibition is -4.09% (inactive).
On the same count and under the same terms, in the case of `Cc1cc(=O)oc2cc(NC(=O)C3CCC(=O)N3)ccc12` (stereo not drawn) it was 1.36% (inactive); in that of `N[C@@H](C(=O)N[C@@H]1C(=O)N2C(C(=O)O)=C(CSc3cn[nH]n3)CS[C@H]12)c1ccc(O)cc1` (tested in a mixture with another compound), 21.8% (active); in that of `CN1CCN2c3ncccc3Cc3ccccc3[C@@H]2C1`, -1.36% (inactive).
On the same count and under the same terms, in the case of `C=CC[C@@H]1C=C(C)C[C@H](C)C[C@H](OC)[C@H]2O[C@@](O)(C(=O)C(=O)N3CCCC[C@H]3C(=O)O[C@H](/C(C)=C/[C@@H]3CC[C@@H](O)[C@H](OC)C3)[C@H](C)[C@@H](O)CC1=O)[C@H](C)C[C@@H]2OC` it was -1.19% (inactive); in that of `CN(C)S(=O)(=O)c1ccc2c(c1)/C(=C\CCN1CCNCC1)c1ccccc1S2`, -0.45% (inactive); in that of `C[C@]12C=CC(=O)C=C1CC[C@@H]1[C@@H]2[C@@H](O)C[C@@]2(C)[C@H]1CC[C@]2(O)C(=O)COC(=O)CCC(=O)O`, 7.52% (inactive).
Same read-out and setting: in the case of `CN(C)CC/C=C1/c2ccccc2COc2ccccc21` it was -1.98% (inactive); in that of `CC(=O)NCCCCCCNC(C)=O`, -1.19% (inactive).
As for `CO[C@H]1C=CO[C@@]2(C)Oc3c(C)c(O)c4c(O)c(c5c(nc6cc(C)ccn65)c4c3C2=O)NC(=O)C(C)=CC=C[C@H](C)[C@H](O)[C@@H](C)[C@@H](O)[C@@H](C)[C@H](OC(C)=O)[C@@H]1C`, the inhibition was 1.19% (inactive).
The same measure, in the same setting: with `CO[C@H]1O[C@@H]2O[C@@]3(C)CC[C@H]4[C@H](C)CC[C@@H]([C@H]1C)[C@@]24OO3` the figure was -1.97% (inactive); with `CC(C)CC(NC(=O)C(COC(C)(C)C)NC(=O)C(Cc1ccc(O)cc1)NC(=O)C(CO)NC(=O)C(Cc1c[nH]c2ccccc12)NC(=O)C(Cc1cnc[nH]1)NC(=O)C1CCC(=O)N1)C(=O)N[C@@H](CCCN=C(N)N)C(=O)N1CCCC1C(=O)NNC(N)=O` (stereo partly drawn), -0.22% (inactive).
On the same count and under the same terms, with `COCCCCC(=NOCCN)c1ccc(C(F)(F)F)cc1` the figure was -1.98% (inactive).
The same measure, in the same setting: with `CCN(CC)CCOc1ccc(C(=C(Cl)c2ccccc2)c2ccccc2)cc1` the figure was -10.4% (inactive).
Regarding `CO[C@H]1/C=C/O[C@@]2(C)Oc3c(C)c(O)c4c(O)c(c(C=NN5CCN(C6CCCC6)CC5)c(O)c4c3C2=O)NC(=O)/C(C)=C\C=C\[C@H](C)[C@H](O)[C@@H](C)[C@@H](O)[C@@H](C)[C@H](OC(C)=O)[C@@H]1C`, the inhibition was -0.45% (inactive).
Consider `O=C1CN(N=Cc2ccc([N+](=O)[O-])o2)C(=O)N1`, for which the inhibition was -3.18% (inactive).
Take `C=CC1=C(C(=O)O)N2C(=O)[C@@H](NC(=O)C(=NOCC(=O)O)c3csc(N)n3)[C@H]2SC1`: the inhibition is 27.7% (active).
Same read-out and setting: in the case of `COc1cc(N)c(Cl)cc1C(=O)N[C@@H]1CCN(CCCOc2ccc(F)cc2)C[C@@H]1OC` it was -2.77% (inactive); in that of `COCC1=C(C(=O)OC(C)OC(=O)OC(C)C)N2C(=O)[C@@H](NC(=O)C(=NOC)c3csc(N)n3)[C@H]2SC1` (stereo partly drawn), 1.98% (inactive).

Another assay concerns the target Single-stranded DNA-binding protein (Escherichia coli (strain K12)) (UniProt P0AGE0). Description: SSB-ssDNA binding inhibitors – biochemical, fluorescence polarization, NIH Clinical Collection, counter-screen for HCV NS3 helicase inhibitor project (AID 743271). The settings on record: E. coli SSB-DNA binding, stronger effect = higher value, concentration not given here. (In general: Polarisation of emitted light reports the rotation of a fluorescent probe.)
Consider `O=C1N=C(O)CN1N=Cc1ccc(-c2ccc([N+](=O)[O-])cc2)o1`, for which the inhibition was 7.91% (inactive).
The same measure, in the same setting: with `CC(=O)O[C@@]12CO[C@@H]1C[C@H](O)[C@@]1(C)C(=O)[C@H](O)C3=C(C)[C@@H](OC(=O)[C@H](O)[C@@H](NC(=O)OC(C)(C)C)c4ccccc4)C[C@](O)([C@@H](OC(=O)c4ccccc4)[C@H]21)C3(C)C` the figure was 9.14% (inactive); with `CC1c2cccc(O)c2C(O)=C2C(=O)[C@]3(O)C(O)=C(C(N)=O)C(=O)[C@@H](N(C)C)[C@@H]3C[C@@H]21` (stereo partly drawn), 28.5% (active).
On the same count and under the same terms, in the case of `C=CC1=C(C(=O)O)N2C(=O)[C@@H](NC(=O)C(=NO)c3csc(N)n3)[C@H]2SC1` it was 96.5% (active).
On the same count and under the same terms, in the case of `C[C@H]1O[C@@H](O[C@H]2[C@@H](O)C[C@H](O[C@H]3[C@@H](O)C[C@H](O[C@H]4CC[C@@]5(C)[C@H](CC[C@@H]6[C@@H]5C[C@@H](O)[C@]5(C)C(C7=CC(=O)OC7)CC[C@]65O)C4)O[C@@H]3C)O[C@@H]2C)C[C@H](O)[C@@H]1O` (stereo partly drawn) it was 4.86% (inactive).
For the compound `CON=C(C(=O)N[C@@H]1C(=O)N2C(C(=O)O)=C(COC(N)=O)CS[C@H]12)c1ccco1`, the inhibition is 10.2% (inactive).
The same measure, in the same setting: with `Cc1cc(=O)oc2cc(NC(=O)C3CCC(=O)N3)ccc12` (stereo not drawn) the figure was 11.7% (inactive); with `N[C@@H](C(=O)N[C@@H]1C(=O)N2C(C(=O)O)=C(CSc3cn[nH]n3)CS[C@H]12)c1ccc(O)cc1` (tested in a mixture with another compound), 56.1% (active).
For the compound `CN1CCN2c3ncccc3Cc3ccccc3[C@@H]2C1`, the inhibition is 4.1% (inactive).
As to `C=CC[C@@H]1C=C(C)C[C@H](C)C[C@H](OC)[C@H]2O[C@@](O)(C(=O)C(=O)N3CCCC[C@H]3C(=O)O[C@H](/C(C)=C/[C@@H]3CC[C@@H](O)[C@H](OC)C3)[C@H](C)[C@@H](O)CC1=O)[C@H](C)C[C@@H]2OC`, the inhibition is 2.21% (inactive).
Same read-out and setting: with `CN(C)S(=O)(=O)c1ccc2c(c1)/C(=C\CCN1CCNCC1)c1ccccc1S2` the figure was 1.81% (inactive); with `C[C@]12C=CC(=O)C=C1CC[C@@H]1[C@@H]2[C@@H](O)C[C@@]2(C)[C@H]1CC[C@]2(O)C(=O)COC(=O)CCC(=O)O`, 4.52% (inactive); with `CN(C)CC/C=C1/c2ccccc2COc2ccccc21`, -0.1% (inactive).
Same read-out and setting: in the case of `CC(=O)NCCCCCCNC(C)=O` it was -3.18% (inactive); in that of `CO[C@H]1C=CO[C@@]2(C)Oc3c(C)c(O)c4c(O)c(c5c(nc6cc(C)ccn65)c4c3C2=O)NC(=O)C(C)=CC=C[C@H](C)[C@H](O)[C@@H](C)[C@@H](O)[C@@H](C)[C@H](OC(C)=O)[C@@H]1C`, 1.44% (inactive).
Still for that read-out and setting: in the case of `CO[C@H]1O[C@@H]2O[C@@]3(C)CC[C@H]4[C@H](C)CC[C@@H]([C@H]1C)[C@@]24OO3` it was -3.54% (inactive); in that of `CC(C)CC(NC(=O)C(COC(C)(C)C)NC(=O)C(Cc1ccc(O)cc1)NC(=O)C(CO)NC(=O)C(Cc1c[nH]c2ccccc12)NC(=O)C(Cc1cnc[nH]1)NC(=O)C1CCC(=O)N1)C(=O)N[C@@H](CCCN=C(N)N)C(=O)N1CCCC1C(=O)NNC(N)=O` (stereo partly drawn), 7.48% (inactive).
With `COCCCCC(=NOCCN)c1ccc(C(F)(F)F)cc1`, the inhibition is -0.1% (inactive).
The same measure, in the same setting: in the case of `CCN(CC)CCOc1ccc(C(=C(Cl)c2ccccc2)c2ccccc2)cc1` it was 0.29% (inactive); in that of `CO[C@H]1/C=C/O[C@@]2(C)Oc3c(C)c(O)c4c(O)c(c(C=NN5CCN(C6CCCC6)CC5)c(O)c4c3C2=O)NC(=O)/C(C)=C\C=C\[C@H](C)[C@H](O)[C@@H](C)[C@@H](O)[C@@H](C)[C@H](OC(C)=O)[C@@H]1C`, -0.48% (inactive).
Turning to `O=C1CN(N=Cc2ccc([N+](=O)[O-])o2)C(=O)N1`, the inhibition is -0.48% (inactive).
As for `C=CC1=C(C(=O)O)N2C(=O)[C@@H](NC(=O)C(=NOCC(=O)O)c3csc(N)n3)[C@H]2SC1`, the inhibition was 94.9% (active).
On to `COc1cc(N)c(Cl)cc1C(=O)N[C@@H]1CCN(CCCOc2ccc(F)cc2)C[C@@H]1OC`, for which the inhibition is -0.1% (inactive).
Same read-out and setting: with `COCC1=C(C(=O)OC(C)OC(=O)OC(C)C)N2C(=O)[C@@H](NC(=O)C(=NOC)c3csc(N)n3)[C@H]2SC1` (stereo partly drawn) the figure was -0.1% (inactive).

As a reminder, the inhibition is the relative decrease from the control value, in per cent.
